# Tests used:
# Details in all cases: concentration: 1 μM, replicates: in singlicate; n = 1
# TLK2 = test system: TLK2
# TNIK = test system: TNIK
# TNK1 = test system: TNK1
# TNK2 = test system: TNK2
# TNNI3K = test system: TNNI3K
# TRKA = test system: T1, TRKA
# T1 construct: gene NTRK1
# TRKB = test system: TRKB
# TRKC = test system: T2, TRKC
# T2 construct: gene NTRK3
# TRPM6 = test system: TRPM6
# TSSK1B = test system: TSSK1B
# TSSK3 = test system: TSSK3
# TTK = test system: TTK
# TXK = test system: TXK
# [1] = test system: TYK2(JH1domain-catalytic)
# [2] = test system: TYK2(JH2domain-pseudokinase)
# TYRO3 = test system: TYRO3
# ULK1 = test system: ULK1
# ULK2 = test system: ULK2
# ULK3 = test system: ULK3
# VEGFR2 = test system: T3, VEGFR2
# T3 construct: gene KDR
# 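Note: KINOMEscan kinase panel screen.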
SMILES,%Inh (TLK2) [%],%Inh (TNIK) [%],%Inh (TNK1) [%],%Inh (TNK2) [%],%Inh (TNNI3K) [%],%Inh (TRKA) [%],%Inh (TRKB) [%],%Inh (TRKC) [%],%Inh (TRPM6) [%],%Inh (TSSK1B) [%],%Inh (TSSK3) [%],%Inh (TTK) [%],%Inh (TXK) [%],%Inh [1] [%],%Inh [2] [%],%Inh (TYRO3) [%],%Inh (ULK1) [%],%Inh (ULK2) [%],%Inh (ULK3) [%],%Inh (VEGFR2) [%]
COc1ccc(Nc2ncc(C#N)c(Nc3ccccc3C(N)=O)n2)cc1N1CCN(C)CC1.Cl [GSK1558669],99.6,99.3,100,94.8,82,100,94.8,94.6,46,89,79,99.5,84,99.8,99.7,35,100,100,100,100
CN1c2ccc(NCc3ccc(F)cc3)cc2-c2c(cnn2C)S1(=O)=O,0,38,35,0,2,0,0,2,0,0,0,0,0,0,12,16,0,0,0,4
COc1cc(Nc2nccc(N3CCC(NC(=O)c4cccc(NC(C)=O)c4)C3)n2)cc(OC)c1OC (stereo not drawn) [GSK1379754],0,0,0,16,0,69,0,22,22,18,20,27,7,68,19,0,10,0,87,10
CC(C)Oc1ccc2c(-c3ccnc(Nc4ccc(N5CCN(C)CC5)cc4)n3)cnn2n1 [GW696155],95.1,32,60,46,9,54,39,42,43,79,96,89,13,98,99.4,0,99.9,99.8,100,60
O=C1Cc2cc(Nc3nc(NCc4cccc(S(=O)(=O)C(F)(F)F)c4)ncc3C(F)(F)F)ccc2N1,3,0,0,10,0,17,0,10,0,19,9,0,4,25,0,3,3,26,12,0
O=c1cc(N2CCOCC2)nc2n(Cc3cccc(Cl)c3Cl)c(C3CC3)nn12 [GSK2358994],0,10,0,5,0,1,0,0,0,0,0,0,7,11,0,35,0,10,0,0
Cc1c(Cn2c(C)nn3c(=O)cc(N4CCOC(C)C4)nc23)cccc1C(F)(F)F (stereo not drawn) [GSK2344444],0,0,9,7,0,0,0,0,6,17,0,6,0,13,0,0,34,0,15,0
NS(=O)(=O)CCc1cccc(Nc2nccc(-c3c(-c4cccc(NC(=O)c5c(F)cccc5F)c4)nn4ccccc34)n2)c1 [GSK336735],2,85,100,89,48,0,19,11,56,28,23,26,90.1,98.7,18,100,0,0,3,90
O=c1cc(N2CCOCC2)nc2n(Cc3cccc(F)c3)ccn12 [GSK2297430],0,0,0,18,0,54,27,6,0,12,0,0,4,13,2,12,0,0,0,0
Cc1cccc(-c2nc(Nc3ccc4ncsc4c3)c3ccccc3n2)n1 [GW867588],0,15,39,0,1,14,0,0,0,0,0,55,0,0,55,0,4,0,2,6
Cc1nnc(-c2ccc(C)c(-c3ccc(C(=O)Nc4ccc(NS(C)(=O)=O)cc4)cc3)c2)o1 [GW702865],4,0,0,3,0,23,0,26,7,15,3,0,0,20,11,0,0,0,0,9
COc1cc2ncn(-c3cc(OCc4sccc4Cl)c(C(N)=O)s3)c2cc1OC [GSK448459],0,74,0,24,0,47,25,14,0,1,10,5,0,22,19,0,17,0,19,0
O=C(NOCC1CC1)c1ccc(F)c(F)c1Nc1ccc(I)cc1Cl,0,2,26,0,0,0,0,0,0,0,0,0,0,0,0,0,0,0,0,0
COC(=O)Nc1nc2cc(Oc3ccc(NC(=O)Nc4cc(F)ccc4F)cc3)ccc2[nH]1.Cl [GW701424],3,0,0,11,81,5,68,76,0,0,8,0,88,30,46,0,0,0,7,68
NCC(NC(=O)c1cc(-c2cn[nH]c2)c(-c2ccnc3[nH]ccc23)s1)c1ccccc1.O=C(O)C(F)(F)F.O=C(O)C(F)(F)F (stereo not drawn) [GSK1325775],14,39,0,0,0,76,57,57,45,33,23,14,10,49,31,0,18,7,14,18
CCc1ccnc(/C=C/c2n[nH]c3cc(Sc4ccccc4C(=O)NC)ccc23)c1,0,5,48,0,5,56,0,0,4,0,0,0,0,11,0,0,3,31,9,99.9
Cn1ccc2ncnc(Oc3ccc(NC(=O)Nc4ccncc4)c(Cl)c3)c21,0,0,0,0,0,0,0,0,0,0,0,0,0,3,5,0,0,10,0,1
c1ccc(-c2cc(-c3c[nH]nc3-c3ccccn3)ccn2)cc1 [GW576604],0,72,0,1,89,54,25,0,11,3,2,0,0,13,26,0,0,0,0,0
O=c1cc(N2CCOCC2)nc2n(Cc3cccc4ccccc34)ccn12 [GSK2333389],0,0,0,6,0,0,0,19,2,13,0,10,0,24,10,0,14,7,7,0
Cc1c2ccc(N(C)c3ccnc(Nc4cccc(S(N)(=O)=O)c4)n3)cc2nn1Cc1ccccc1.Cl.Cl [GW787226],12,88,62,0,3,0,0,0,41,1,0,35,17,16,0,0,3,0,6,99.2
Fc1ccc(-c2ncn(CCCN3CCOCC3)c2-c2ccccn2)cc1 [SB-211742],0,0,24,0,0,0,0,0,0,0,0,0,5,0,0,8,0,0,0,0

# Source: article PMC5540273 (PLoS ONE, 2017)
